This is an account of results in the supplement of paper PMC9694430.

Test in all cases: thermal shift delta Tm vs DMSO control; higher = stronger stabilization (binding)
Common to all, as to settings: 12.5 µM; protein concentration 2 µM

One assay concerns LOC_OS01G57100-cb003. The gist of the method: (§1)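 Purified, E. coli-expressed rice kinase domain constructs were tested by differential scanning fluorimetry in 96-well plates: 19.5 μl of 2 μM kinase in 100 mM potassium phosphate pH 7.5, 150 mM NaCl, 10% glycerol, 5 × SYPRO Orange, plus compound in DMSO. Fluorescence was read from 25°C to 95°C at 0.05°C/s. Melting temperatures came from Boltzmann fits, and the shift is the triplicate mean relative to protein with DMSO alone.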

The next assay relates to LOC_OS01G60330-cb001. The gist of the method: as §1
Another assay concerns LOC_OS01G60700-cb002. The gist of the method:
as §1

The next assay has as its system LOC_OS01G63280-cb003. The gist of the method: as §1
The subject of a further assay is LOC_OS01G67340-cb003. The gist of the method:
as §1

For the next assay, the system named is LOC_OS01G70970-cb002. The essentials: as §1
For the next assay, the system named is LOC_OS02G07810-cb001. The essentials:
as §1

Another assay relates to LOC_OS02G08530-cb003. The gist of the method: as §1
A further assay relates to LOC_OS02G14120-cb001. The gist of the method: as §1
The subject of the next assay is LOC_OS02G17970-cb001. The gist of the method:
as §1

Another assay has as its system LOC_OS02G45750-cb003. The gist of the method: as §1
A further assay has as its system LOC_OS02G54510-cb004. The essentials: as §1
A further assay has as its system LOC_OS03G04050-cb001. The gist of the method: as §1
The test system of the next assay is LOC_OS03G12390-cb001. The essentials:
as §1

A further assay concerns LOC_OS03G27990-cb004. The gist of the method:
as §1

The test system of a further assay is LOC_OS03G50450-cb001. The essentials:
as §1

Another assay relates to LOC_OS03G50810-cb003. The gist of the method: as §1
Another assay relates to LOC_OS04G35114-cb001. The gist of the method:
as §1

A further assay concerns T1, LOC_OS04G38480-cb003.
T1 sequence (whole entry): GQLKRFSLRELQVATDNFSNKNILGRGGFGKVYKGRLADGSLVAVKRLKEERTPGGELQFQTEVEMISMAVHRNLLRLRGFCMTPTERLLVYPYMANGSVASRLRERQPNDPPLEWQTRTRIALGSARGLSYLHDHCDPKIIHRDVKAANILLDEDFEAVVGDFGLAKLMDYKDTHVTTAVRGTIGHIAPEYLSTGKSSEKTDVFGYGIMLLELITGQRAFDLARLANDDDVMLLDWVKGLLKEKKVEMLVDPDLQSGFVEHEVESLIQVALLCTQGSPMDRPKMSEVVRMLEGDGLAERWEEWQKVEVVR
The essentials:
as §1

The subject of another assay is T2, LOC_OS04G41100-cb001.
T2 sequence (whole entry): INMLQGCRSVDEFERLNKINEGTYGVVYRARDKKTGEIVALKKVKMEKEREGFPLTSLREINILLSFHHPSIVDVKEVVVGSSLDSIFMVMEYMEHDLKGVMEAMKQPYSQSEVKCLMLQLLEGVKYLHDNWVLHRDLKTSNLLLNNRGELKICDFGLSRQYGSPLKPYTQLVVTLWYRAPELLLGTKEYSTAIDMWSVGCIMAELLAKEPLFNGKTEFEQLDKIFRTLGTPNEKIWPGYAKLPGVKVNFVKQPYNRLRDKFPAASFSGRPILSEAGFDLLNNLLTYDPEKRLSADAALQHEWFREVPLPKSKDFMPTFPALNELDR
The gist of the method:
as §1

Each structure is given as a SMILES string. Where a name gives a salt, the structure may show the parent alone.

On to `O=C(c1ccc(F)c(F)c1Nc1ccc(I)cc1F)N1CC(O)([C@@H]2CCCCN2)C1` [Cobimetinib (GDC-0973, RG7420)], for which the “thermal shift delta Tm” value is 2.49 °C in the assay with LOC_OS01G57100-cb003; 0.82 °C in the assay with LOC_OS01G60330-cb001; 1.16 °C in the assay on LOC_OS01G60700-cb002; 0.52 °C in the assay on LOC_OS01G63280-cb003; 0.36 °C with LOC_OS01G67340-cb003; 0.54 °C in the assay with LOC_OS01G70970-cb002. For the same compound, the “thermal shift delta Tm” value in the assay with LOC_OS02G07810-cb001 was determined as 0.48 °C; with LOC_OS02G08530-cb003, 1.02 °C; in the assay with LOC_OS02G14120-cb001 it was 1.18 °C; in the assay with LOC_OS02G17970-cb001, 0.97 °C; in the assay on LOC_OS02G45750-cb003, 1.13 °C; in the assay with LOC_OS02G54510-cb004, 0.05 °C. The “thermal shift delta Tm” value in the assay with LOC_OS03G04050-cb001 is 0.77 °C; in the assay with LOC_OS03G12390-cb001, -0.17 °C; in the assay with LOC_OS03G27990-cb004 it was 0.68 °C; with LOC_OS03G50450-cb001, 0.95 °C; in the assay on LOC_OS03G50810-cb003, 0.43 °C; in the assay with LOC_OS04G35114-cb001, 0.76 °C. Also, the “thermal shift delta Tm” value was determined as 0.54 °C in the assay with LOC_OS04G38480-cb003 and 0.19 °C in the assay with LOC_OS04G41100-cb001.
For `O=C(O)CCC(=O)Nc1ccc(Br)cn1` [Bikinin], the “thermal shift delta Tm” value in the assay on LOC_OS01G57100-cb003 stood at 3.66 °C; in the assay with LOC_OS01G60330-cb001 it was 0.91 °C; with LOC_OS01G60700-cb002, 0.53 °C; in the assay on LOC_OS01G63280-cb003, 0.52 °C; in the assay on LOC_OS01G67340-cb003 it was 0.6 °C; with LOC_OS01G70970-cb002, 0.23 °C. For the same compound, the “thermal shift delta Tm” value in the assay on LOC_OS02G07810-cb001 turned out to be 0.66 °C; with LOC_OS02G08530-cb003, 0.69 °C; in the assay with LOC_OS02G14120-cb001, 0.3 °C; in the assay with LOC_OS02G17970-cb001, 0.9 °C; with LOC_OS02G45750-cb003 it was 0.64 °C; in the assay with LOC_OS02G54510-cb004 it was 0.11 °C. The “thermal shift delta Tm” value with LOC_OS03G04050-cb001 stood at 0.3 °C; in the assay on LOC_OS03G12390-cb001 it was 0.13 °C; with LOC_OS03G27990-cb004, 0.19 °C; in the assay on LOC_OS03G50450-cb001, 0.33 °C; with LOC_OS03G50810-cb003, 0.43 °C; with LOC_OS04G35114-cb001, 0.74 °C. Also, the “thermal shift delta Tm” value in the assay with LOC_OS04G38480-cb003 is 1.47 °C; in the assay with LOC_OS04G41100-cb001 it was 0.42 °C.
As for `CSc1cccc(Nc2ncc3cc(-c4c(Cl)cccc4Cl)c(=O)n(C)c3n2)c1`, the “thermal shift delta Tm” value came out at 1.54 °C with LOC_OS01G57100-cb003; 0.88 °C in the assay on LOC_OS01G60330-cb001; 0.94 °C in the assay with LOC_OS01G60700-cb002; 0.6 °C in the assay on LOC_OS01G63280-cb003; 0.72 °C in the assay on LOC_OS01G67340-cb003; 0.3 °C in the assay on LOC_OS01G70970-cb002. Besides, the “thermal shift delta Tm” value was 0.11 °C in the assay on LOC_OS02G07810-cb001; 0.12 °C in the assay with LOC_OS02G08530-cb003; 0.99 °C in the assay on LOC_OS02G14120-cb001; -0.06 °C with LOC_OS02G17970-cb001; 1.81 °C with LOC_OS02G45750-cb003; 1.36 °C in the assay with LOC_OS02G54510-cb004. Besides, the “thermal shift delta Tm” value is 0.46 °C with LOC_OS03G04050-cb001; 0.1 °C in the assay with LOC_OS03G12390-cb001; 0.26 °C in the assay on LOC_OS03G27990-cb004; 0.49 °C in the assay on LOC_OS03G50450-cb001; 0.58 °C in the assay with LOC_OS03G50810-cb003; 2.51 °C in the assay with LOC_OS04G35114-cb001. Also, the “thermal shift delta Tm” value is 1.67 °C in the assay on LOC_OS04G38480-cb003 and 0.59 °C in the assay with LOC_OS04G41100-cb001.
Turning to `CCOc1cc(N2CCC(O)CC2)ccc1Nc1ncc2c(n1)N(C)c1ccccc1C(=O)N2C`, the “thermal shift delta Tm” value with LOC_OS01G57100-cb003 was 1.56 °C; with LOC_OS01G60330-cb001, 0.82 °C; in the assay with LOC_OS01G60700-cb002, 1.24 °C; with LOC_OS01G63280-cb003, -0.13 °C; in the assay with LOC_OS01G67340-cb003, -0.04 °C; with LOC_OS01G70970-cb002, 0.52 °C. Also, the “thermal shift delta Tm” value with LOC_OS02G07810-cb001 is 0.39 °C; in the assay on LOC_OS02G08530-cb003 it was 0.9 °C; in the assay on LOC_OS02G14120-cb001 it was -0.64 °C; in the assay on LOC_OS02G17970-cb001, 0.7 °C; in the assay on LOC_OS02G45750-cb003, -0.35 °C; in the assay on LOC_OS02G54510-cb004 it was -0.02 °C. Also, the “thermal shift delta Tm” value in the assay on LOC_OS03G04050-cb001 was 0.11 °C; in the assay on LOC_OS03G12390-cb001, 2.48 °C; in the assay on LOC_OS03G27990-cb004, -0.12 °C; in the assay on LOC_OS03G50450-cb001, 0.38 °C; with LOC_OS03G50810-cb003 it was 0.11 °C; in the assay with LOC_OS04G35114-cb001, 0.71 °C. In addition, the “thermal shift delta Tm” value was 1.18 °C in the assay with LOC_OS04G38480-cb003 and 0.38 °C with LOC_OS04G41100-cb001.
For `COc1cc2c3cc1Oc1c(OC)c(OC)cc4c1[C@@H](Cc1ccc(O)c(c1)Oc1ccc(cc1)C[C@@H]3N(C)CC2)N(C)CC4` [Berbamine (dihydrochloride)], the “thermal shift delta Tm” value is 1.3 °C in the assay on LOC_OS01G57100-cb003; -0.73 °C in the assay on LOC_OS01G60330-cb001; 1.22 °C in the assay with LOC_OS01G60700-cb002; -0.06 °C in the assay with LOC_OS01G63280-cb003; 0.28 °C in the assay on LOC_OS01G67340-cb003; 0.03 °C in the assay on LOC_OS01G70970-cb002. The “thermal shift delta Tm” value in the assay on LOC_OS02G07810-cb001 is -0.23 °C; with LOC_OS02G08530-cb003 it was 1.1 °C; in the assay on LOC_OS02G14120-cb001, 0.03 °C; in the assay on LOC_OS02G17970-cb001, -0.21 °C; in the assay on LOC_OS02G45750-cb003 it was 0 °C; in the assay with LOC_OS02G54510-cb004, -0.14 °C. Moreover, the “thermal shift delta Tm” value with LOC_OS03G04050-cb001 was 0.28 °C; in the assay with LOC_OS03G12390-cb001 it was -0.42 °C; in the assay with LOC_OS03G27990-cb004, -0.08 °C; in the assay on LOC_OS03G50450-cb001, 0.16 °C; in the assay with LOC_OS03G50810-cb003 it was -0.29 °C; in the assay on LOC_OS04G35114-cb001 it was 0.22 °C. Moreover, the figures for the “thermal shift delta Tm” value with LOC_OS04G38480-cb003 and with LOC_OS04G41100-cb001 were 0.37 °C and 0.23 °C, respectively.
For the compound `CN(C)CCOc1ccc(-c2nc(-c3ccncc3)c(-c3ccc4c(c3)CC/C4=N\O)[nH]2)cc1`, the “thermal shift delta Tm” value was 1.76 °C in the assay with LOC_OS01G57100-cb003; 0.92 °C with LOC_OS01G60330-cb001; 0.49 °C in the assay with LOC_OS01G60700-cb002; 0.02 °C in the assay with LOC_OS01G63280-cb003; -0.45 °C in the assay with LOC_OS01G67340-cb003; 0.15 °C with LOC_OS01G70970-cb002. For the same compound, the “thermal shift delta Tm” value in the assay with LOC_OS02G07810-cb001 is 1.2 °C; in the assay on LOC_OS02G08530-cb003 it was 0.96 °C; with LOC_OS02G14120-cb001, -0.05 °C; with LOC_OS02G17970-cb001, -0.1 °C; with LOC_OS02G45750-cb003, 0.22 °C; in the assay with LOC_OS02G54510-cb004, 0.08 °C. In addition, the “thermal shift delta Tm” value in the assay with LOC_OS03G04050-cb001 is 0.13 °C; in the assay on LOC_OS03G12390-cb001, -0.23 °C; with LOC_OS03G27990-cb004, 0.06 °C; in the assay on LOC_OS03G50450-cb001, 0.04 °C; with LOC_OS03G50810-cb003 it was 0.55 °C; in the assay on LOC_OS04G35114-cb001 it was 0.33 °C. Also, the results for the “thermal shift delta Tm” value with LOC_OS04G38480-cb003 and in the assay on LOC_OS04G41100-cb001 were 0.74 °C and 0.3 °C, respectively.
